In PubChem BioAssay (NCI):
The panel holds about 83,000 compounds, 20% with a hit somewhere; the sample as a whole holds those more often.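 Each cell line was grown in a 96-well plate and treated with one concentration of compound for 48 hours. Values below 10 were considered active.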 Unmarked numbers belong to inactive results. Active and inactive are the calls of the source.

These compounds were tested on MDA-MB-468 breast (assay: NCI-60 one-dose screen, 48 h (100 = growth as untreated, 0 = no growth, -100 = all killed)). Conditions: 10 µM unless noted.

Compound	growth
COc1ccc(S(=O)(=O)NCCNc2nccc(-c3c(-c4ccccc4)nc4sccn34)n2)cc1	36.7%
O=C(NNc1ccc(-c2ccccc2)nn1)c1ccc(F)cc1	98.2%
O=C(Nc1ccc(F)cc1)c1cc2cc(Nc3nc(-c4ccccc4)nc4ccccc34)ccc2oc1=O	111%
COc1cc2c(cc1OC)C(Sc1ccc(Cl)cc1)c1c(nc(N)c(C#N)c1N)O2 (stereo unspecified)	-23.6% (active)
O=[N+]([O-])c1ccc(S(=O)(=O)OCCCCOS(=O)(=O)c2ccc([N+](=O)[O-])cc2)cc1	92.2%
CC12CCC3C(CCC4CC(=O)/C(=C\O)CC43C)C1CCC(=O)O2 (stereo unspecified)	108%
COc1ccc(C2[C@@H](Cl)C(=O)N2c2cc(OC)c(OC)c(OC)c2)cc1Cl (stereo partly specified)	2.32% (active)
Cc1cccc(NC(=O)c2sc3nc4c(cc3c2N)CCC4)c1C	10.6%
O=C(NCCNc1nccc(-c2c(-c3cccc(O)c3)nc3sccn23)n1)c1ccccc1O	52%
CCCCC1(O)CCCCC1	94.9%
Cc1cc(N2CCCC2)nc(N(CCCNc2ccnc3cc(Cl)ccc23)Cc2ccc3c(c2)OCO3)n1	-47.4% (active)
C=C(C)[C@@H]1CC[C@]2(C(=O)ON)CC[C@]3(C)[C@H](CC[C@@H]4[C@@]5(C)C/C(=C/c6ccc(Br)cc6)C(=O)C(C)(C)[C@@H]5CC[C@]43C)[C@@H]12	73.2%
COc1ccc(/C=C\c2cc(OC)c(OC)c(OC)c2)c(NS(=O)(=O)c2ccc(C(C)(C)C)cc2)c1O	38.9%
O=c1cc(-c2ccccc2)[nH]n1-c1nc2ccccc2[nH]1	66.2%
CCOc1cc(C2C(Cl)C(=O)N2n2cnnc2)ccc1O (stereo unspecified)	111%
CC1=CC[C@@H]2C(C)(C)C(=O)CC[C@@]2(C)[C@@H]1COc1ccc2ccc(=O)oc2c1	43.1%
OCC1OC(n2ccc3c2ncn2ncnc32)C(O)C1O (stereo unspecified)	-5.09% (active)
C=C1SC(=Nc2ccccc2Cl)N(C(=O)c2sc3ccccc3c2Cl)C1(C)C	50%
Nc1ncccc1O	74%
CSc1nc(Nc2cccc(NC(=O)/C(C#N)=C/c3c(Cl)cccc3Cl)c2)c(C#N)c(-c2cccc([N+](=O)[O-])c2)n1	36.9%
CCOC(=O)C1CCc2c(ccc3ccccc23)N1CCC#N (stereo unspecified)	73.6%
COC(=O)C12C3C(=O)N(c4ccc(OC)cc4)C(=O)C3C(c3cn(-c4ccccc4)nc3C)N1[C@H](c1cn(-c3ccccc3)nc1C)[C@@H]1C(=O)N(c3ccc(OC)cc3)C(=O)[C@@H]12 (stereo partly specified)	97.4%
N#Cc1c(-c2ccccc2)nc(SCC2CO2)nc1N1CCOCC1 (stereo unspecified)	55.9%
Cc1ccc(S(=O)(=O)NCN2C(=O)c3ccccc3C2=O)cc1	93.6%
O=C1c2cc3c(cc2-c2c1c1ccc(F)cc1c(=O)n2CCCNCCO)OCO3	-70.8% (active)
CCNC(=O)Oc1ccc(/C(=C(/C)c2ccccc2)c2ccc(OCCN3CCCCCC3)cc2)cc1	-16.9% (active)
